The panel holds about 83,000 compounds, 20% with a hit somewhere; the sample as a whole holds those more often.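 48-hour exposure, single concentration, 96-well plates; percent growth endpoint where 0 means no net growth. Active: below 10.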 Values without a mark were called inactive. Calls of active or inactive are those of the source.
System: MDA-MB-468 breast
Test: NCI-60 one-dose screen, 48 h (100 = growth as untreated, 0 = no growth, -100 = all killed)
Conditions: 10 µM unless noted

Row | Compound | growth
1 | CN1CCN(c2cc(Nc3cc(C4CC4)[nH]n3)nc(Nc3ccc(CC(=O)NCc4cccc(F)c4)cc3)n2)CC1 | 98.8%
2 | CC1OC(O[C@H]2/C=C/C=C/C=C/C=C/C=C/C=C/C=C/[C@H](C)[C@@H](O)[C@@H](C)[C@H](C)OC(=O)CC(O)CC(O)CCC(O)C(O)CC(O)C[C@]3(O)C[C@H](O)C(C(=O)O)C(C2)O3)C(O)[C@H](N)C1O (some centres not stated) | 83.3%
3 | CCCCCCCCCCCCCC[n+]1ccc(C(N)=O)cc1 | -40.6% (active)
4 | CC1(COc2ccc3ncc(C#Cc4cncc(C(=O)Nc5cccc(C(F)(F)F)c5)c4)n3n2)COC1 | 102%
5 | CC(C)N1C(=O)/C(=c2\sc3n(c2=O)C2C(NN=3)N(C)C(=O)N2C)c2ccccc21 (configuration not stated) | 37.3%
6 | Cc1ccc(-c2csc(NC(=O)CSc3nc(-c4ccccc4)cc(=O)[nH]3)n2)cc1 | 108%
7 | C=C(CN1CC=CCC1)[C@@H]1CC[C@]2(COC(C)=O)CC[C@]3(C)[C@H](CC[C@@H]4[C@@]5(C)CC[C@H](O)C(C)(C)[C@@H]5CC[C@]43C)[C@@H]12 | 95%
8 | CCCCCCCCCCCCSC1=CC(=O)C=CC1=O | 82.8%
9 | CCOC(=O)c1c(Nc2ccccc2)nn2c(-c3ccccc3)ccnc12 | 98%
10 | Cc1ccccc1NS(=O)(=O)c1cccc(C(=O)Nc2ccc(Br)cc2)c1 | -2.56% [25 µM] (active)
11 | Cc1cc(C(C)(C)C)ccc1S | 104%
12 | O=[N+]([O-])c1ccc(O)c(-c2nc3ccccc3s2)c1 | 63.5%
